Source: PubChem BioAssay AID504773 (Broad Institute, 2011)
Potency and affinity values are given separately. Calls of active or inactive are those of the source.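 The calls were made as follows: active = polarization signal falls with dose and the fitted half-maximal concentration is at or below ten times the sample's top valid dose; inconclusive = flat curve at 30 to 70% inhibition, or poor fit; inactive = signal rises, flat within 30%, or potency beyond limit.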

Biological target: Golgi-associated PDZ and coiled-coil motif-containing protein (Homo sapiens) (UniProt Q9HD26)
Test: potency against CAL PDZ-peptide interaction – biochemical, fluorescence polarization, Cerulean-tagged CAL PDZ, cherry-picks, dose response (AID 504773)
Details: CAL PDZ-peptide binding, 1 h; series mostly up to 50 µM

outcome, inactive:
CCc1nc(SCC(=O)c2ccccc2)c2c(=O)n(C)c(=O)n(C)c2n1
O=C(O)CC1(CC(=O)Nc2ccc(Br)cc2)CCCCC1
CC(C)OC(=O)C1CC(C)(O)C(=O)C(C(=O)OC(C)C)C1c1ccc([N+](=O)[O-])cc1 (stereo unspecified)
CC(C)CNC(=O)CN1C(=O)NC(Cc2c[nH]c3ccccc23)C1=O (stereo unspecified)
CCOC(=O)/C=C/C(=O)OCC(=O)Nc1ccc([N+](=O)[O-])cc1
COc1ccc(C(=O)Nc2ccc(S(=O)(=O)N3CCCC3)cc2)cc1[N+](=O)[O-]
O=C(c1ccccc1)C(CCc1ccccn1)CCc1ccccn1
C/C(=N\NC(=O)C(O)c1ccccc1)c1ccc(Cl)s1 (stereo unspecified)
O=C(c1cc(Br)ccc1Cl)N1CCN(c2ccccn2)CC1
Cc1ccc2nc(NCc3ccc(F)cc3)c3nncn3c2c1
C=CCOC(=O)C1=C(C)Nc2nc3ccccc3n2C1c1ccncc1 (stereo unspecified)
O=C(N/N=C/c1ccc(OCc2ccccc2)cc1)c1ccc(O)cc1
COc1ccc(OC)c(NC(=O)c2ccc(OC3CSC3)cc2)c1
CCN(CC)CCn1c(SCC(=O)NCc2ccccc2)nc2c(sc3ccccc32)c1=O
NC(=O)C1CCN(c2ncccc2[N+](=O)[O-])CC1
CN(C)S(=O)(=O)c1ccc(Cl)c(NC(=O)CSc2nnnn2-c2ccc(O)cc2)c1
O=C(NCc1ccccc1)C1CCCN(c2nc3ccsc3c(=O)s2)C1 (stereo unspecified)
COc1ccc(CCn2c(=S)[nH]c3ccc(N4CCOCC4)cc3c2=O)cc1OC
Cc1ccc(S(=O)(=O)N2CCN(C(=O)N(C)C)CC2)cc1
CCCCN(CCCC)CCNC(=O)c1ccc2nc(-c3ccccc3NC(C)=O)c(=O)[nH]c2c1
CNC(=O)c1nnn(Cc2ccccc2)c1NC(C)=O
O=C(c1cccc(Oc2c(Cl)cccc2[N+](=O)[O-])c1)N1CCOCC1
Cc1nn(C)cc1CN(C)C(=O)c1nn2c(c1Br)NC(c1cccs1)CC2C(F)(F)F (stereo unspecified)
Cc1ccccc1-n1c(C)c(C#N)c(=O)c(-[n+]2ccccc2)c1[S-]
N=c1c(S(=O)(=O)c2ccc(Cl)cc2)cc2c(=O)n3ccccc3nc2n1C1CCCCC1
O=C(Nc1ccc([N+](=O)[O-])cc1)Nc1cnccn1
COCCN(C(=S)Nc1ccccc1OC)C1CCN(C(C)C)CC1
COc1ccc(C(CNC(=O)COc2ccccc2-c2ccccc2)N2CCOCC2)cc1 (stereo unspecified)
Cc1ccccc1N1CCN(S(=O)(=O)c2ccccc2)CC1
CN(C)c1ccc(P(=O)(OC2CCCCC2)C(O)c2cccnc2)cc1 (stereo unspecified)
Cn1c(=O)c2c(nc(SCC(=O)NCC3CCCO3)n2Cc2ccc(F)cc2)n(C)c1=O (stereo unspecified)
Cc1ccc(NC(=O)N2CCCC2C(=O)NCC2CCCO2)cc1 (stereo unspecified)
C(=C/c1nccc2c1[nH]c1ccccc12)/c1ccc2c(c1)OCO2
Oc1ccccc1N=Cc1c(O)ccc2oc3c(c12)CCCC3
CCC(C(=O)NN1C(=O)c2ccccc2C1=O)c1ccccc1 (stereo unspecified)
COc1ccccc1NC(=O)N(c1c(N)n(Cc2ccccc2)c(=O)[nH]c1=O)C1CCCC1
